Beta cell apopt: blocks beta cell apoptosis | protection from apoptosis, % (concentration not given with the values) | AID 435005 | INS-1E cytokine-induced death, ATP luminescence, 48 h; percent of positive-control rescue, neutral wells zero | 300,000 tested, 0.8% active;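 active means Every replicate reaches about 75%, or at least half do and their mean reaches it too, limit read from the data; inconclusive means At least half of replicates reach the limit but their mean does not; inactive means Under half of replicates reach the limit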;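 further: 0% = cytokine-treated negative control wells and 100% = positive control rescue; higher means more ATP so stronger rescue from cytokine killing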
CSC inhib: blocks cancer stem cells | 300,000 tested, 1.1% active | inhibition, % at 7.5 µM | cancer stem cell-like cells viability, luminescence; in the data active means inhibition above about 75%; inconclusive means no clear call, values can overlap the other calls; tested in HMLE shEcad cells
MPTP block: permeability transition pore inhibition; isolated mouse mitochondria, Ca2+ swelling absorbance, 30 min; inhibition, % at 10 µM; 360,000 tested, 1.4% active;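 active means inhibition of 50% or more, scaled per plate between neutral and stimulator controls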;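 further: 0% = DMSO wells given calcium and 100% = 1 mM EGTA wells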
NR3A LBD binder: NR3A (human) ligand-binding domain modulation; Tm shift relative to glycine control, % at 25 µM; 340,000 tested, 2.5% active; NR3A LBD differential scanning fluorimetry, Tm shift; 0% = protein alone, 100% = glycine-bound protein;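 active means melting temperature shift of at least 10% of the positive control shift, at one fixed dose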
Gli-Sufu antag: Gli-Sufu pathway antagonism; Sufu-KO-LIGHT fibroblasts, Gli luciferase reporter luminescence; inhibition, % at 5 µM; 340,000 tested, 0.74% active; AID 588413;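 active means inhibition above about 55%, limit read from the data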;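 further: 0% = DMSO-treated cells and 100% = wells with medium but no cells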
Mdm2 MdmX PPI: human Mdm2/MdmX binding inhibition; O15151+Q00987; SaOS-2 split-luciferase Mdm2/MdmX complementation, luminescence; inhibition, % at 8 µM; 330,000 tested, 3% active; AID 485346;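 active means inhibition of at least 50% at 8 µM in the primary screen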
Target sequence (O15151 whole entry, looked up): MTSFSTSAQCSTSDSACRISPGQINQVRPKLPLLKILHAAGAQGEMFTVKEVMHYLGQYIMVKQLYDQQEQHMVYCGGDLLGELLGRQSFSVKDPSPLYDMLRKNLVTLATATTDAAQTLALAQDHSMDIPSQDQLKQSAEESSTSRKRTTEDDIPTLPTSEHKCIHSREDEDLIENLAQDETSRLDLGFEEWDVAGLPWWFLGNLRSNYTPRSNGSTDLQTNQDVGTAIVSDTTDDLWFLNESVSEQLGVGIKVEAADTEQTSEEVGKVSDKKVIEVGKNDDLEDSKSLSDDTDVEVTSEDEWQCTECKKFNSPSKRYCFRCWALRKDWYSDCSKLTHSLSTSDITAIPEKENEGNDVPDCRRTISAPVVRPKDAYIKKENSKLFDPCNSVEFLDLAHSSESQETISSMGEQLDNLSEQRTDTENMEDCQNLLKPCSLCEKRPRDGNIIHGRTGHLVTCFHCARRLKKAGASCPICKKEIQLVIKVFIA
Target sequence (Q00987 whole entry, looked up): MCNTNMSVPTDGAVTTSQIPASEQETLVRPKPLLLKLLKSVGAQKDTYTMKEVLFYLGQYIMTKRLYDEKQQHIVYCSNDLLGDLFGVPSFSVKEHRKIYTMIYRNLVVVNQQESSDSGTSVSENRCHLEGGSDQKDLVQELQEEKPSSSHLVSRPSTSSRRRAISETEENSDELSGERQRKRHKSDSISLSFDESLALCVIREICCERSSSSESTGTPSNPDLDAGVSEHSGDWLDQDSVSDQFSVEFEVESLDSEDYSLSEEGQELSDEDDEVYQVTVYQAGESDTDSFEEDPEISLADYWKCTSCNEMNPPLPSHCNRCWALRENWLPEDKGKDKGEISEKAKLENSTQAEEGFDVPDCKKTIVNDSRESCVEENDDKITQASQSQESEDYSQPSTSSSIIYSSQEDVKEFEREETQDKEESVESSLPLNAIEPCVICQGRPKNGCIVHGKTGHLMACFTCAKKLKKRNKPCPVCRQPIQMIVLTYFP
Mdm2-MdmX conf: human Mdm2/MdmX binding inhibition, confirmed. shares compounds with Mdm2 MdmX PPI. luminescent assay. inhibition, % at 8 µM. 10,000 tested, 55% active; in the data active means inhibition above about 40%
FLuc counter: inhibits full-length luciferase, flagging false Mdm2/MdmX hits; shares compounds with Mdm2 MdmX PPI; SaOS-2 full-length luciferase counterscreen, luminescence; inhibition, % at 8 µM; 6,200 tested, 77% active;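 active means mean inhibition at 8 µM reaching about 37%, which flags the compound as non-specific, limit read from the data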;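 further: p53-null SaOS-2 cells with luciferase driven by a doxycycline-inducible promoter; compound on cells about two nights before reading with doxycycline added after day one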
Numbers without * were called inactive; ? = inconclusive; / = no result given. Hits are enriched below; roughly 6.6% of the tested compounds scored in any of these assays.

SMILES	Beta cell apopt	CSC inhib	MPTP block	NR3A LBD binder	Gli-Sufu antag	Mdm2 MdmX PPI	Mdm2-MdmX conf	FLuc counter
NC(N)=N/N=C/c1ccc(Br)cc1	8	39	-2	-3	4	54*	58*	57*
Cc1cccc(C)c1NC(=O)COC(=O)c1cccc2c1C(=O)c1ccccc1C2=O	1	13	3	-14	6	59*	35	77*
CC(=O)N1CCN(C(=O)c2ccc(Cl)c(S(=O)(=O)N3CCc4ccccc43)c2)CC1	-4	/	1	1	7	-7	/	/
Cc1coc2cc3oc(=O)ccc3cc12	2	10	0	-2	-41	-13	/	/
CCNC(=O)COC(=O)c1cc(C)n(-c2ccccc2)c1C	-2	-11	-3	0	-16	-5	/	/
Cc1nc2ccc(NC(=O)c3cccs3)cc2s1	/	4	-1	-6	-52	-56	/	/
Cc1oc(/N=C/c2cccc([N+](=O)[O-])c2)c(C#N)c1C	0	-12	2	0	0	16	/	/
COc1cc(OC)cc(-c2nnc(SCC(=O)N3c4ccccc4Sc4ccccc43)o2)c1	2	20	0	-4	4	54*	12	/
N#Cc1ccccc1S(=O)(=O)N1CCN(c2nc(-c3cccnc3)nc3ccccc23)CC1	/	/	0	-7	12	54*	47*	76*
COCC(=O)NC1CC(C)(C)Cc2c1cnn2-c1ccc(F)cc1 (centres undefined)	-3	-5	2	-3	-1	26	/	/
Cc1ccc(-c2csc3ncnc(N4CCN(Cc5ccccc5)CC4)c23)cc1	-2	-18	0	-2	13	4	/	/
CCOc1cc(-c2nc(-c3ccccc3)c(-c3cc([N+](=O)[O-])ccc3C)[nH]2)ccc1O	5	/	16	4	9	57*	13	/
CC(C)c1cc(C(=O)NC2CCCc3c2cnn3-c2ccccc2F)no1 (centres undefined)	16	3	22	-1	25	90*	77*	29
Cn1cc(/C=N/n2cnc3scc(-c4ccc(Cl)cc4)c3c2=O)c2ccccc21	36	55	2	-2	28	73*	63*	63*
CCCC1/C(=N/O)CC(c2ccccc2)NC1c1ccccc1 (centres undefined)	/	2	0	0	-2	59*	62*	64*
O=C(CC(=O)c1ccccc1O)c1ccc(F)cc1	15	5	2	-25	-26	-1	/	/
CCC(C)(C)n1nnnc1C(c1ccc(Cl)cc1)N1CCN(C)CC1 (centres undefined)	-1	-6	-1	-2	6	7	/	/
CN(C)CCNc1ncnc2c1ncn2[C@H]1CN(Cc2ccc(Cl)cc2)C[C@@H](CO)O1	/	/	0	/	/	/	/	/
CSc1nc(Sc2ccccc2Cl)c2ccccc2n1	-9	/	5	0	-4	53*	46*	55*
CCN1C(N(C)CCc2c[nH]c3ccccc23)=N[C@@H](c2cccc(C(F)(F)F)c2)C(C(=O)OC)=C1C	7	67	4	-4	14	88*	41*	44*
C/C=C(/C)C(=O)OC1CC(C)(C)C[C@H]2C3=CC[C@@H]4[C@@]5(C)CCC(O[C@@H]6O[C@@H](C(=O)O)[C@@H](O)C(O[C@@H]7OC[C@H](O)[C@@H](O)[C@@H]7O[C@@H]7OC(CO)C(O)[C@@H](O)[C@@H]7O)C6O[C@@H]6OC(CO)C(O)C(O)C6O)[C@@](C)(CO)[C@@H]5CC[C@]4(C)[C@]3(C)CC(O)[C@@]12CO (some centres undefined)	44	33	0	-1	0	94*	48*	17
O=C(Nc1ccccc1N1CCN(C(=O)c2ccc(Cl)cc2)CC1)c1ccc([N+](=O)[O-])o1	58	-6	0	-4	11	55*	33	/
CCN1C(=O)CS/C1=N\S(=O)(=O)c1ccc(Cl)cc1	0	6	-1	1	5	-17	/	/
CC(C)(C)[C@]1(O)CCN2C[C@H]3c4ccccc4CCc4cccc(c43)[C@@H]2C1	4	-4	/	-1	5	66*	36	84*
CC(C)N(c1ccccc1)c1ccc(NC(=O)CCl)cc1	-8	-7	2	0	-12	97*	99*	51*
SMILES	Beta cell apopt	CSC inhib	MPTP block	NR3A LBD binder	Gli-Sufu antag	Mdm2 MdmX PPI	Mdm2-MdmX conf	FLuc counter
COc1ccccc1/C=C/C1(C(=O)NC2CCCC2)CC(=O)N1c1ccc(F)cc1 (centres undefined)	8	?	0	-4	2	70*	89*	49*
CCCCN(Cc1ccco1)C(=O)c1cc2c(=O)[nH]c3ccc(C)cc3c2s1	22	17	2	-11	12	84*	37	24
COc1ccc(CS(=O)(=O)/C(Cl)=C(/Cl)C(=O)Nc2ccc(OC)nc2)cc1	52	109*	-1	-19	18	94*	97*	51*
Cn1c(=O)[nH]c(=O)c2c1nc(Br)n2CCCSc1nc2ccccc2o1	2	/	2	1	0	65*	56*	98*
Fc1ccc(-c2csc3ncnc(N4CCc5ccccc5C4)c23)cc1	0	48	4	11*	16	51*	27	/
COc1cccc(S(=O)(=O)NCc2ccc(C(=O)N3CCN(C)CC3)cc2)c1	/	/	1	2	8	-10	/	/
CCN(CC)c1ccc(/C=N/NC(=S)NCc2ccccc2)c(O)c1	83*	46	23	-2	19	60*	44*	44*
CCn1c(=O)cc(SCC(=O)N2CCN(C(=O)c3ccco3)CC2)c2ccccc21	-7	-4	-1	-1	25	53*	32	/
FC(F)(F)c1nnc(-c2ccccc2)nc1Sc1ccccc1	5	44	1	-13	-5	52*	18	/
COc1ccc(CNCCC(c2ccccc2)c2ccc(OC(C)C)cc2)cc1OC (centres undefined)	42	10	10	0	31	75*	26	/
COc1ccc(NC(=O)c2cc(S(=O)(=O)N3CCCCC3)ccc2C)cc1S(=O)(=O)N1CCOCC1	/	/	0	-2	-1	/	/	/
N/C(=N\OC(=O)c1ccc(Cl)c([N+](=O)[O-])c1)c1ccccn1	-1	20	-1	6	-15	67*	46*	91*
Cc1cc(C(=O)Nn2c(C)nc3ccccc3c2=O)ccc1[N+](=O)[O-]	-6	/	0	-1	-2	-4	/	/
CC(=O)C1=C(C)OC(N)=C(C#N)C1c1cccc2ccccc12 (centres undefined)	-5	-21	3	2	5	31	/	/
COc1cccc(/C=C2/CCC(CN(C)C)C2=O)c1 (centres undefined)	/	/	-3	3	-14	/	/	/
Cc1ccc2c(c1)C(=O)C(=O)N2CC(=O)OC(C)C	-9	1	-6	0	9	17	/	/
CC(C)(C)S(=O)N1Cc2cc(CO)cc(CCO)c2[C@@H]1CCO (some centres undefined)	/	/	1	-3	-5	/	/	/
O=C(Cc1c[nH]c2ccccc12)N1CCN(S(=O)(=O)c2cccc(Cl)c2Cl)CC1	5	/	-1	-4	2	2	/	/
O=C(c1ccco1)N1CCN(C(=O)N2c3ccccc3Sc3ccccc32)CC1	44	70	0	-2	53	52*	63*	92*
